In the supplement of paper PMC6555819:

Legend:
Experiment in all cases: PBM binding z-score (relative to random genomic background probes); higher = stronger binding; sequences stand for … in GC…GCGATTGACAGCGTAGAATGAAGG
[1] = test system: FXR:RXRa (NR concentration 270 nM, RXRa partner concentration 90 nM)
How it was run: (§1)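 For binding z-scores, the reference was random background probes on custom Agilent 4×180K protein-binding microarrays. These arrays were incubated 1 h with ligand-free nuclear receptor dimers in PBS pH 7.4, 2% milk, 0.02% Triton X-100, 1 mM DTT, 0.2 mg/mL BSA and 0.4 mg/ml salmon testes DNA. Fluorescence was scanned after antibody detection of each partner (one per run) and regression-normalized.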

[2] = test system: LXRa:RXRa (NR concentration 270 nM, RXRa partner concentration 90 nM)
How it was run: as §1

[3] = test system: LXRa homodimer (NR concentration 270 nM)
How it was run: as §1

[4] = test system: LXRb:RXRa (NR concentration 270 nM, RXRa partner concentration 90 nM)
How it was run: as §1

[5] = test system: LXRb homodimer (NR concentration 270 nM)
How it was run: as §1

[6] = test system: PPARa:RXRa (NR concentration 270 nM, RXRa partner concentration 90 nM)
How it was run: as §1

[7] = test system: PPARg:RXRa (NR concentration 180 nM, RXRa partner concentration 90 nM)
How it was run: as §1

[8] = test system: PPARg:RXRa 270nM:90nM, anti-RXR (NR concentration 270 nM, RXRa partner concentration 90 nM)
How it was run: as §1

[9] = test system: PPARg:RXRa 30nM:10nM, anti-RXR (NR concentration 30 nM, RXRa partner concentration 10 nM)
How it was run: as §1

[10] = test system: PPARg:RXRa 90nM:30nM, anti-RXR (NR concentration 90 nM, RXRa partner concentration 30 nM)
How it was run: as §1

[11] = test system: PPARg:RXRa DBDmut IVT, anti-RXR (DBD mutation: RXRa K156A/R161A, NR concentration 270 nM, RXRa partner concentration 90 nM)
How it was run: as §1

[12] = test system: PPARg:RXRa IVT, anti-PPARg (NR concentration 270 nM, RXRa partner concentration 90 nM)
How it was run: as §1

[13] = test system: PPARg DBDmut:RXRa IVT, anti-PPARg (DBD mutation: PPARg1 K132A/R137A, NR concentration 270 nM, RXRa partner concentration 90 nM)
How it was run: as §1

[14] = test system: PPARg DBDmut IVT, anti-PPARg (DBD mutation: PPARg1 K132A/R137A, NR concentration 270 nM)
How it was run: as §1

[15] = test system: PPARg homodimer (NR concentration 180 nM)
How it was run: as §1

[16] = test system: PXR:RXRa (NR concentration 270 nM, RXRa partner concentration 90 nM)
How it was run: as §1

[17] = test system: PXR homodimer (NR concentration 270 nM)
How it was run: as §1

[18] = test system: RARa:RXR (NR concentration 270 nM, RXRa partner concentration 90 nM)
How it was run: as §1

[19] = test system: RARa homodimer (NR concentration 270 nM)
How it was run: as §1

[20] = test system: RARb:RXRa (NR concentration 270 nM, RXRa partner concentration 90 nM)
How it was run: as §1

| Sequence | PBM binding z-score [1] | PBM binding z-score [2] | PBM binding z-score [3] | PBM binding z-score [4] | PBM binding z-score [5] | PBM binding z-score [6] | PBM binding z-score [7] | PBM binding z-score [8] | PBM binding z-score [9] | PBM binding z-score [10] | PBM binding z-score [11] | PBM binding z-score [12] | PBM binding z-score [13] | PBM binding z-score [14] | PBM binding z-score [15] | PBM binding z-score [16] | PBM binding z-score [17] | PBM binding z-score [18] | PBM binding z-score [19] | PBM binding z-score [20] |
| --- | --- | --- | --- | --- | --- | --- | --- | --- | --- | --- | --- | --- | --- | --- | --- | --- | --- | --- | --- | --- |
| TCTTTTAGATCAGCAGGTTAAGAAAGCTGGCCAA | 0.304 | 0.549 | -0.247 | 0.44 | 0.139 | 0.889 | -0.5 | 1.65 | 3.33 | 2.36 | 1.92 | 0.4 | 0.922 | 0.837 | 0.344 | 0.321 | 0.072 | 0.753 | 0.437 | 0.563 |
| CCTAGTTGGTCAGGAGGTCACTCACCGGATATGA | 3.08 | 2.85 | 1.57 | 2.79 | 0.66 | 3.54 | 2.76 | 3.43 | 1.11 | 2.75 | 1.33 | 2.97 | 0.254 | 0.0226 | 3.04 | 3.74 | 0.903 | 3.94 | 2.42 | 3.41 |
| ATACCAAGGTGATCGCGAGGTCGTTGATACTAAC | 1.6 | 0.914 | 0.243 | 1.06 | -0.19 | 1.62 | 0.486 | 0.381 | -0.106 | 0.108 | 0.441 | 1.35 | 0.0109 | 0.101 | 0.588 | 3.17 | 1.13 | 1.84 | -0.462 | 1.24 |
| CGAACGAGGGCATGAGTTGATAGAAAATGCCGAT | 0.363 | 0.324 | -0.393 | 0.256 | -0.832 | 1.58 | 1.42 | 1.33 | 0.36 | 0.956 | 2.74 | 1.89 | -0.343 | -0.182 | 0.547 | 0.565 | 0.619 | 0.664 | 0.132 | 1.87 |
| ATATGTAGGTTACATCCAGGTCATTCAGGCTATG | 2.67 | 4.56 | 3.72 | 3.08 | 0.989 | 4.38 | 5.7 | 4.88 | 2.67 | 4.04 | 7.73 | 7.59 | 2.75 | 2.95 | 2.59 | 3.82 | 4.54 | 3.35 | 1.06 | 2.53 |
| CCTAACGGGTCAAGGTTATAGCACGGGTGGTACG | 4.72 | 3.16 | 0.175 | 2.46 | 0.225 | 4.48 | 3.41 | 3.67 | 1.21 | 2.39 | 0.873 | 2.74 | -0.204 | -0.102 | 2.32 | 2.84 | 0.496 | 3.76 | 1.14 | 3.9 |
| CAAACTAGGTCACTGAGGTCAAAGTCCGTGCGTA | 6.44 | 5.9 | 5.56 | 5.66 | 1.56 | 6.2 | 9.39 | 7.91 | 5.72 | 7.61 | 8.41 | 8.65 | 1.56 | 0.597 | 4.26 | 6.53 | 12.1 | 6.4 | 0.887 | 4.89 |
| TCTAGCAGGCCAGAGCGTCACTCAAGAGGTACGG | -0.546 | -0.726 | -0.841 | -1.08 | -1.75 | -0.0685 | 0.266 | 0.612 | 1.11 | 0.674 | 0.578 | -0.464 | -0.145 | -0.832 | -1.42 | -0.785 | -0.819 | -0.492 | -0.772 | -0.306 |
| CCTTATGGGTCACTGACAGGTTATAGCATTTGGA | 3.95 | 3.45 | 0.192 | 2.96 | -0.062 | 4.93 | 5.81 | 5.11 | 2.32 | 4.08 | 5.9 | 6.16 | 0.901 | 0.187 | 2.16 | 2.86 | 0.162 | 3.89 | 0.956 | 3.8 |
| CGTCCAAGGCCAAGGTCAGTGAAAGAGACTCGAA | 1.58 | 1.15 | -0.343 | 1.21 | -0.878 | 2.04 | 0.804 | 0.725 | -0.305 | 0.665 | 0.486 | 0.991 | -1.04 | -1.54 | 1.05 | 1.53 | 0.261 | 2.04 | 0.342 | 3.58 |
| TGAATGAGGTTATAAGATCAGGAAACGTTGCAAA | 1.24 | 1.53 | -0.511 | 1.5 | -0.0615 | 2.98 | 1.29 | 2.14 | 0.703 | 1.62 | 0.583 | 1.52 | 0.845 | 1.12 | 0.661 | 0.789 | 0.0316 | 1.46 | 0.238 | 1.15 |
| CAAACTAGGTCAAGTGGTCAAAGTCCGCTTCCCG | 4.81 | 3.79 | 1.15 | 2.42 | 0.597 | 5.45 | 8.38 | 7.13 | 5.18 | 6.97 | 8.23 | 8.54 | 2.88 | 1.21 | 2.1 | 2.11 | 0.168 | 3 | 0.47 | 4.38 |
| CCTAGCAGGACAGGGTCACTCAAGCATTTCGCTT | 2.28 | 1.99 | -0.28 | 2.4 | -0.799 | 3.41 | 0.993 | 1.68 | -0.413 | 0.404 | 0.172 | 1.08 | -2.12 | -1.5 | 1.08 | 2.84 | 0.281 | 3.62 | 0.381 | 2.57 |
| ATCTCTCGGTAAGACTCAGTTCAGTGAAGAACGC | 0.549 | 0.674 | 0.845 | 0.602 | 1.47 | 0.3 | -0.175 | 0.19 | 0.114 | 0.251 | 0.0945 | 0.262 | 0.647 | 0.946 | 1.35 | 1.2 | 1.82 | 0.858 | 1.21 | 0.565 |
| ACTGGGAGGACAAAGGTCAGAGCTACGCCAGTGA | 4.45 | 4.69 | 2.01 | 4 | 1.04 | 5.24 | 8.13 | 7.23 | 5.7 | 7.48 | 0.413 | 3.95 | 0.328 | 0.253 | 4.03 | 4.16 | 0.638 | 5.46 | 1.31 | 4.64 |
